Laboratory results: PubChem BioAssay (EPA / NIEHS)
Values joined by “and” are separate entries in the source; they are usually repeats but may differ in a detail not shown here. Identical values can stand only once. Inconclusive results are not listed. Active and inactive are the calls of the source. How the source made its calls: active means hit-call score of the fitted dose curve at least 0.9, where 1 is the maximum; inconclusive means response in the unintended direction; inactive means score below 0.9.

Experiment: Tanguay_ZF_120hpf_PIG_legacy: (Legacy) Oregon State University Tanguay Lab 120 Hour Post-fertilization zebrafish Assay for Pigmentation Malformation (AID 2283650);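 further: dechorionated Tropical 5D zebrafish embryos exposed singly from 6 to 120 hpf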
Experimental: Tanguay_ZF_120hpf_legacy is a whole embryo, multiplexed endpoint assay using zebrafish larvae exposed for 120 hours post fertilization on a 96-well plate.Tanguay_ZF_120hpf_PIG_legacy is one of one assay component(s) measured or calculated from the Tanguay_ZF_120hpf_legacy assay. It is designed to make measurements of zebrafish development as detected with brightfield microscopy of developing zebrafish embryos.Data from the assay component Tanguay_ZF_120hpf_PIG_legacy was analyzed into 1 assay endpoints. This assay endpoint, Tanguay_ZF_120hpf_PIG_legacy, was analyzed in the positive analysis fitting direction relative to DMSO as the negative control and baseline of activity. Using a type of morphology reporter, gain-of-signal activity can be used to understand changes in developmentals as they relate to the whole embryo. To generalize the intended target to other relatable targets, this assay endpoint is annotated to the zebrafish development intended target family, where the subfamily is embryonic pigmentation.
Zebrafish husbandry: Tropical 5D wild-type adult zebrafish were housed in at an approximate density of 1000 per 100 gallon tank at the Sinnhuber Aquatic Research Laboratory, Oregon State University, Corvallis, OR. Each tank was kept at standard laboratory conditions of 28C on a 14-h light/10-h dark photoperiod in fish water consisting of reverse osmosis water supplemented with a commercially available salt (Instant Ocean). Spawning funnels were placed into the tanks the night prior, and embryos were collected and staged. To increase bioavailability, the chorion was enzymatically removed using pronase (63.6mg/ml, >/= 3.5U/mg, Sigma-Aldrich: P5147) at 4 hours post fertilization (hpf) using a custom automated dechorionator.Chemical exposures: Six hpf dechorionated embryos were placed 1 embryo per well in a 96-well plate prefilled with 90 ul of EM using automated embryo placement systems (AEPS). Ten microliters of each row of dilution plate 2 was added to 2 exposure plates. The final DMSO concentration used was 0.64% (vol/vol). Thirty-two embryos were also exposed to 5uM trimethyltin chloride (positive control). Plates were sealed to prevent evaporation and foil covered to reduce light exposure and kept in a 28C incubator. Embryos were statically exposed until 120 hpf. At 24 hpf, embryos were assessed for photomotor response using a custom photomotor response analysis tool (PRAT) and for developmental toxicity endpoints (MO24: mortality at 24 hpf, DP: developmental progression, SM: spontaneous movement, and NC: notochord distortion). At 120 hpf, locomotor activity was measured using Viewpoint Zebralab and assessed for 18 endpoints. Zebrafish acquisition and analysis program (ZAAP), a custom program designed to inventory, acquire, and manage zebrafish data, was used to collect developmental endpoints as either present or absent (i.e., binary responses were recorded). If mortality occurred for an embryo (at either 24 or 120 hpf), the non-mortality endpoints were not measured.
For CC(C)(c1ccc(O)cc1)c1ccc(O)cc1, the AC50 was 42 µM (active) and 36.8 µM (active). In the case of COc1c(Cl)ccc(Cl)c1C(=O)O, the outcome is reported as “inactive”. For CCCOC(=O)NCCCN(C)C, the outcome was “inactive”. With CC(=O)S[C@@H]1CC2=CC(=O)CC[C@]2(C)[C@H]2CC[C@@]3(C)[C@@H](CC[C@@]34CCC(=O)O4)[C@H]12 the outcome was “inactive”. In the case of CCCOC(=O)c1ccc(C(=O)OCCC)nc1, the outcome is reported as “inactive”. In the case of O=C(Nc1ccc([N+](=O)[O-])cc1Cl)c1cc(Cl)ccc1O, the outcome is reported as “inactive”. In the case of N#CSCSc1nc2ccccc2s1, the outcome is reported as “inactive”. In the case of COC(=O)c1ccc(I)cc1S(=O)(=O)NC(=O)Nc1nc(C)nc(OC)n1, the outcome is reported as “inactive”. For S=C([S-])NCCNC(=S)[S-].[Mn+2], the outcome was “inactive”. For C#CCOC(=O)[C@@H](C)Oc1ccc(Oc2ncc(Cl)cc2F)cc1, the outcome was “inactive”. With C[C@]12C[C@H](O)[C@H]3[C@@H](CCC4=CC(=O)CC[C@@]43C)[C@@H]1CC[C@@H]2C(=O)CO the outcome was “inactive”. With CCCCC(CC)COC(=O)c1ccccc1C(=O)O (stereo not given) the outcome was “inactive”. With CCNc1nc(N)nc(Cl)n1 the outcome was “inactive”. For C#C[C@]1(O)CC[C@H]2[C@@H]3CCC4=CC(=O)CC[C@@H]4[C@H]3CC[C@@]21CC, the outcome was “inactive”. In the case of CCCCC(CC)CN1C(=O)C2C3C=CC(C3)C2C1=O (stereo not given), the outcome is reported as “inactive”. In the case of CC(C)(C)[C@@H](O)[C@@H](Cc1ccc(Cl)cc1)n1cncn1, the outcome is reported as “inactive”. In the case of CCOC(=O)C(C)Oc1ccc(Oc2cnc3cc(Cl)ccc3n2)cc1 (stereo not given), the outcome is reported as “inactive”. For Cc1nn(C)c(Oc2ccccc2)c1C=NOCc1ccc(C(=O)OC(C)(C)C)cc1, the outcome was “inactive”. With S=C(S)NCCNC(=S)S.[Mn+2].[S-]C([S-])=NCCN=C([S-])[S-].[Zn+2] the outcome was “inactive”. In the case of CCCCCOC(=O)COc1cc(N2C(=O)C3=C(CCCC3)C2=O)c(F)cc1Cl, the outcome is reported as “inactive”. With C[C@]12CC[C@@H]3c4ccc(O)cc4C[C@@H](CCCCCCCCCS(=O)CCCC(F)(F)C(F)(F)F)[C@H]3[C@@H]1CC[C@@H]2O (stereo not given in full) the outcome was “inactive”. With O=C(O)C1(C(=O)Nc2ccc(Cl)cc2Cl)CC1 the outcome was “inactive”. For COC(=O)CSc1cc(N=c2sc(=O)n3n2CCCC3)c(F)cc1Cl, the outcome was “inactive”. In the case of CCN(CC)C(=O)c1cccc(C)c1, the outcome is reported as “inactive”. For Oc1ccc(C(c2ccc(O)cc2)C(Cl)(Cl)Cl)cc1, the AC50 was 202 µM (active). In the case of N[C@@H](Cc1cc(I)c(Oc2ccc(O)c(I)c2)c(I)c1)C(=O)O, the AC50 is reported as 0.00051 µM (active). With COCCO the outcome was “inactive”. With CCC(C)OC(=O)N1CCCCC1CCO (stereo not given) the outcome was “inactive”. With CCOC(=O)c1ccc(O)cc1 the outcome was “inactive”. With CN(C)C(=O)Nc1ccc(Cl)c(Cl)c1 the outcome was “inactive”. For c1ccc2[nH]c(-c3cscn3)nc2c1, the outcome was “inactive”. For c1ccc(Nc2ccccc2)cc1, the outcome was “inactive”. For O=C(c1ccccc1)C1CCCCC1, the outcome was “inactive”. For CCCCOC(=O)C(C)Oc1ccc(Oc2ccc(C(F)(F)F)cn2)cc1 (stereo not given), the outcome was “inactive”. For COC(=O)c1ccccc1C(=O)O, the outcome was “inactive”. For CSC(=O)c1cccc2nnsc12, the outcome was “inactive”. For CCOC(=O)C(C)Oc1ccc(Oc2nc3ccc(Cl)cc3o2)cc1 (stereo not given), the outcome was “inactive”. For O=C(O)c1ccccc1, the outcome was “inactive”. In the case of CCOC(=O)COc1cc(-n2ncc(C(F)(F)F)c(C)c2=O)c(F)cc1Cl, the outcome is reported as “inactive”. With CCCN(CCC)C(=O)SCC the outcome was “inactive”.
